Measured values as given in paper PMC12820563, “FoxP3 forms a head-to-head dimer in vivo and stabilizes its multimerization on adjacent microsatellites”.
In all, about 16,000 sequences were measured (“rpm ratio (pull-down/input)”: median about 0.5, highest 2% from about 5.5 on). The entries come from a sample that favours the highest values as a whole.

Biological target: T1, MBP-FoxP3dN (Mus musculus, UniProt Q99JB6 188-423)
T1 sequence: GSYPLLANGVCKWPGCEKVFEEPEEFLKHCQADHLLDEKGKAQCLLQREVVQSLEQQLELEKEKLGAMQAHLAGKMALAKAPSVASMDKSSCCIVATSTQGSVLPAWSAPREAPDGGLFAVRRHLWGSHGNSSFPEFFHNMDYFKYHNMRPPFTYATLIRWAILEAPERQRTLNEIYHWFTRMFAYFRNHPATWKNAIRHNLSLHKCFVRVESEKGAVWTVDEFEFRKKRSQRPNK
Test: PD-seq (MBP pull-down with sequencing); 20 mM Tris-HCl pH 7.5, 100 mM NaCl, 1.5 mM MgCl2, 0.4 uM protein, 0.1 uM dsDNA library, 30 min, room temperature, amylose pull-down; high values mean tight binding
Details: protein: recombinant; tags: His6-MBP; chain copies: 2; dsDNA, one strand shown
Outline: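 His6-MBP-tagged mouse FoxP3 or FoxP1 fragment lacking the N-terminus, expressed in E. coli, was mixed at 0.4 µM with 0.1 µM Klenow-filled double-stranded degenerate DNA library. Incubation was 30 min at room temperature in Tris pH 7.5 buffer with NaCl and MgCl2. Complexes were caught on amylose resin and washed three times; DNA was released with proteinase K, PCR-barcoded and Illumina-sequenced. Binding is reads-per-million enrichment, pull-down over input, with replicates pooled.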

Sequence	binding signal
GATGATTGTTCTCCCAGCTGATGAATTATTCAGATCGAGTAAACAAATTTTCCTAATCTTTCTGTTCAAGCGCCATCTAC	0.24 RPM ratio (pull-down/input)
GATGATTGTTCTCCCAGCTGATGAATTGCGCTCATCGAGTAAACAAATTTTCCTAATCTTTCTGTTCAAGCGCCATCTAC	1.24 RPM ratio (pull-down/input)
GATGATTGTTCTCCCAGCTGATGAATTCAATTGCTCGAGTAAACAAATTTTCCTAATCTTTCTGTTCAAGCGCCATCTAC	2.31 RPM ratio (pull-down/input)
GATGATTGTTCTCCCAGCTGATGAATTGACTATGTCGAGTAAACAAATTTTCCTAATCTTTCTGTTCAAGCGCCATCTAC	0.449 RPM ratio (pull-down/input)
GATGATTGTTCTCCCAGCTGATGAATTAGTTGTTTCGAGTAAACAAATTTTCCTAATCTTTCTGTTCAAGCGCCATCTAC	6.61 RPM ratio (pull-down/input)
GATGATTGTTCTCCCAGCTGATGAATTCCGCATCTCGAGTAAACAAATTTTCCTAATCTTTCTGTTCAAGCGCCATCTAC	6.95 RPM ratio (pull-down/input)
GATGATTGTTCTCCCAGCTGATGAATTGTGCGTTTCGAGTAAACAAATTTTCCTAATCTTTCTGTTCAAGCGCCATCTAC	5.5 RPM ratio (pull-down/input)
GATGATTGTTCTCCCAGCTGATGAATTCGCATTGTCGAGTAAACAAATTTTCCTAATCTTTCTGTTCAAGCGCCATCTAC	3.91 RPM ratio (pull-down/input)
GATGATTGTTCTCCCAGCTGATGAATTACTGTTCTCGAGTAAACAAATTTTCCTAATCTTTCTGTTCAAGCGCCATCTAC	0.662 RPM ratio (pull-down/input)
GATGATTGTTCTCCCAGCTGATGAATTATTTCATTCGAGTAAACAAATTTTCCTAATCTTTCTGTTCAAGCGCCATCTAC	0.381 RPM ratio (pull-down/input)
GATGATTGTTCTCCCAGCTGATGAATTTAAAGACTCGAGTAAACAAATTTTCCTAATCTTTCTGTTCAAGCGCCATCTAC	0.245 RPM ratio (pull-down/input)
GATGATTGTTCTCCCAGCTGATGAATTTACAGGATCGAGTAAACAAATTTTCCTAATCTTTCTGTTCAAGCGCCATCTAC	0.329 RPM ratio (pull-down/input)
GATGATTGTTCTCCCAGCTGATGAATTGTCTATTTCGAGTAAACAAATTTTCCTAATCTTTCTGTTCAAGCGCCATCTAC	1.18 RPM ratio (pull-down/input)
GATGATTGTTCTCCCAGCTGATGAATTGTCTTCTTCGAGTAAACAAATTTTCCTAATCTTTCTGTTCAAGCGCCATCTAC	0.478 RPM ratio (pull-down/input)
GATGATTGTTCTCCCAGCTGATGAATTCTCCGCATCGAGTAAACAAATTTTCCTAATCTTTCTGTTCAAGCGCCATCTAC	0.8 RPM ratio (pull-down/input)
GATGATTGTTCTCCCAGCTGATGAATTTTGTTTGTCGAGTAAACAAATTTTCCTAATCTTTCTGTTCAAGCGCCATCTAC	7.3 RPM ratio (pull-down/input)
GATGATTGTTCTCCCAGCTGATGAATTTGCTTGCTCGAGTAAACAAATTTTCCTAATCTTTCTGTTCAAGCGCCATCTAC	6.22 RPM ratio (pull-down/input)

Sequence	binding signal
GATGATTGTTCTCCCAGCTGATGAATTGCGCGCATCGAGTAAACAAATTTTCCTAATCTTTCTGTTCAAGCGCCATCTAC	2.39 RPM ratio (pull-down/input)
GATGATTGTTCTCCCAGCTGATGAATTCCGCAAATCGAGTAAACAAATTTTCCTAATCTTTCTGTTCAAGCGCCATCTAC	0.692 RPM ratio (pull-down/input)
GATGATTGTTCTCCCAGCTGATGAATTCGTTTTGTCGAGTAAACAAATTTTCCTAATCTTTCTGTTCAAGCGCCATCTAC	3.54 RPM ratio (pull-down/input)
GATGATTGTTCTCCCAGCTGATGAATTTGTTTATTCGAGTAAACAAATTTTCCTAATCTTTCTGTTCAAGCGCCATCTAC	7.73 RPM ratio (pull-down/input)
GATGATTGTTCTCCCAGCTGATGAATTTTTAGCCTCGAGTAAACAAATTTTCCTAATCTTTCTGTTCAAGCGCCATCTAC	0.414 RPM ratio (pull-down/input)
GATGATTGTTCTCCCAGCTGATGAATTGTGTTGGTCGAGTAAACAAATTTTCCTAATCTTTCTGTTCAAGCGCCATCTAC	6.68 RPM ratio (pull-down/input)
GATGATTGTTCTCCCAGCTGATGAATTATATGCGTCGAGTAAACAAATTTTCCTAATCTTTCTGTTCAAGCGCCATCTAC	1.07 RPM ratio (pull-down/input)
GATGATTGTTCTCCCAGCTGATGAATTTTGTGATTCGAGTAAACAAATTTTCCTAATCTTTCTGTTCAAGCGCCATCTAC	5.26 RPM ratio (pull-down/input)
GATGATTGTTCTCCCAGCTGATGAATTGATCAAATCGAGTAAACAAATTTTCCTAATCTTTCTGTTCAAGCGCCATCTAC	0.304 RPM ratio (pull-down/input)
GATGATTGTTCTCCCAGCTGATGAATTAGTCTGATCGAGTAAACAAATTTTCCTAATCTTTCTGTTCAAGCGCCATCTAC	0.373 RPM ratio (pull-down/input)
GATGATTGTTCTCCCAGCTGATGAATTGGAGTACTCGAGTAAACAAATTTTCCTAATCTTTCTGTTCAAGCGCCATCTAC	0.523 RPM ratio (pull-down/input)
GATGATTGTTCTCCCAGCTGATGAATTCGTGCATTCGAGTAAACAAATTTTCCTAATCTTTCTGTTCAAGCGCCATCTAC	6.29 RPM ratio (pull-down/input)
GATGATTGTTCTCCCAGCTGATGAATTATTCATTTCGAGTAAACAAATTTTCCTAATCTTTCTGTTCAAGCGCCATCTAC	0.406 RPM ratio (pull-down/input)
GATGATTGTTCTCCCAGCTGATGAATTAGGAGGGTCGAGTAAACAAATTTTCCTAATCTTTCTGTTCAAGCGCCATCTAC	0.318 RPM ratio (pull-down/input)
GATGATTGTTCTCCCAGCTGATGAATTCCCTGTGTCGAGTAAACAAATTTTCCTAATCTTTCTGTTCAAGCGCCATCTAC	0.347 RPM ratio (pull-down/input)
GATGATTGTTCTCCCAGCTGATGAATTGAATCACTCGAGTAAACAAATTTTCCTAATCTTTCTGTTCAAGCGCCATCTAC	0.551 RPM ratio (pull-down/input)
